Test results reported in ChEMBL document CHEMBL3988442, “University of Dundee, Small-Polar-MMV Screening Library” (2021).
Screen size: about 48,000 compounds; about 13,000 (27%) showed an effect of 50% or more. Some of the results follow.

The compounds below were run on Wolbachia pipientis (assay: Anti-Wolbachia Cell-Based Screen). Conditions: 5 µM.
Assay type: functional
Parameters: scale not given: in the data most compounds retested in dose-response had high values
`CNC(=O)c1c(C)cccc1NCc1noc(C2CC2)n1` was tested, and the “Percent Effect” value was -16.59%. With `Cc1cc(N(Cc2ccccc2F)C2CC2)n2nc(C(F)(F)F)nc2n1` the “Percent Effect” value was 37.88%. For `CCCNC(=O)CN1CCN(c2nc(CC)ns2)CC1`, the “Percent Effect” value was -2.637%. In the case of `Cn1ccc2c(-c3ccc(NCCO)nn3)ccnc21`, the “Percent Effect” value is reported as 2.598%. `CN(CCCc1n[nH]c(N)c1C#N)C(=O)Nc1cc(Cl)cc(Cl)c1` was tested, and the “Percent Effect” value was 9.984%. `Cc1nc(C)n(CC2CN(S(C)(=O)=O)Cc3nccn3C2)n1` (configuration not stated) was tested, and the “Percent Effect” value was 2.83%. For `FC(F)(F)Oc1ccc(CN2CCCC(n3cncn3)C2)cc1` (configuration not stated), the “Percent Effect” value was 13.2%. `CCn1cnnc1CNC(=O)c1ccc(Cl)cc1F` was tested, and the “Percent Effect” value was 9.197%. For `Cc1nn(C)c2nc(-c3ccccn3)nc(NCCCOC(C)C)c12`, the “Percent Effect” value was -17.61%. `Cc1cc(C)n(CC(C)NC2CCN(Cc3cccc(O)c3)CC2)n1` (configuration not stated) was tested, and the “Percent Effect” value was -0.5082%. `O=C(c1cccnc1SCc1ccccc1)N1CCOCC1` was tested, and the “Percent Effect” value was 174.3%. For `COc1cc2c(cc1C(=O)N1CC(c3ccncc3)C1)CCC2`, the “Percent Effect” value was -5.879%. For `Cl.NCC(=O)N1CCCC1c1nccnc1Nc1ncccn1` (configuration not stated), the “Percent Effect” value was 117.8%. `Cc1nsc(NC(=O)N2CCCCC2CCCO)n1` (configuration not stated) was tested, and the “Percent Effect” value was 3.459%. For `Cc1nc(-c2cncnc2C2CCCNC2)no1.Cl.Cl` (configuration not stated), the “Percent Effect” value was 112.4%. With `Cc1cc(CC(=O)NC2CCCN(Cc3ccccc3)C2=O)n[nH]1` (configuration not stated) the “Percent Effect” value was 128.5%. In the case of `CC(C)OCc1ncn2c1CN(Cc1ccoc1)CCC2.O=C(O)C(F)(F)F`, the “Percent Effect” value is reported as -8.556%. `O=C1CC(c2ccc3c(c2)OCO3)c2cn[nH]c2N1` (configuration not stated) was tested, and the “Percent Effect” value was 104.3%. With `CCC(C)C(=O)NCc1ccn(-c2ccc(F)cc2)n1` (configuration not stated) the “Percent Effect” value was -3.834%. For `c1cn2c(n1)CO[C@@H](CNCc1ccc3c(c1)OCO3)C2`, the “Percent Effect” value was -4.812%. For `CN(CC1Cc2ccccc2CN1C)C(=O)CSc1nccn1C` (configuration not stated), the “Percent Effect” value was -6.855%. In the case of `O=C(NCC(O)c1cccc(F)c1)C1CCN(C(=O)C2CCC2)CC1` (configuration not stated), the “Percent Effect” value is reported as -0.7968%. `COc1ccsc1C(=O)N1CCCN(Cc2cscn2)CC1` was tested, and the “Percent Effect” value was 127%. `CCNC(=O)Nc1ccc2c(ccn2CC(=O)N(CC)CC)c1` was tested, and the “Percent Effect” value was -5.513%. `O=S(=O)(Cc1nc(C2CC2)no1)c1cc(F)ccc1F` was tested, and the “Percent Effect” value was -10.78%. In the case of `Cc1cnc(NC(=O)c2ccc(C3CCCN3CC(C)C)s2)s1` (configuration not stated), the “Percent Effect” value is reported as -4.424%. With `Cn1cc(CN2CCc3onc(C(=O)N4CCCC4)c3C2)cn1.O=C(O)C(F)(F)F` the “Percent Effect” value was 123%. For `COC(=O)c1ccoc1CN(C)Cc1cc(OC)c(OC)cc1C`, the “Percent Effect” value was 109.7%. `CC(=O)N[C@@H]1CN(CC(=O)NCc2ccccc2C)C[C@H]1C(C)C` was tested, and the “Percent Effect” value was -3.086%. With `Cc1ccc(CCNC(=O)NCCCC(N)=O)c(C)c1` the “Percent Effect” value was -5.264%. For `CO[C@H]1CN(C(=O)c2nc(-c3ccccc3)[nH]c2C)CC[C@H]1N`, the “Percent Effect” value was 99.21%. `Cc1ccc(OCCN(C)Cc2ccc(S(=O)(=O)N(C)C)o2)cc1` was tested, and the “Percent Effect” value was 101.9%. `Cc1csc(N2CCN(C(=O)CCc3nccs3)CC2)n1` was tested, and the “Percent Effect” value was 0.8841%. In the case of `Cc1ccc(CN2CCC3(CC2)CN(c2ccccc2)C(=O)CO3)o1.O=C(O)C(F)(F)F`, the “Percent Effect” value is reported as 119.8%. For `CC(C)Oc1ccccc1CNC(=O)N(C)CC(F)F`, the “Percent Effect” value was -6.331%. For `CC1Cc2ccccc2N1Cc1occc1C(=O)NCC(=O)N(C)C` (configuration not stated), the “Percent Effect” value was -8.438%. In the case of `Cc1ncsc1CCC(=O)N1CCn2cccc2C1c1cccnc1` (configuration not stated), the “Percent Effect” value is reported as 2.617%. In the case of `Cc1ccc(CN2CC[C@@H]3CN(S(C)(=O)=O)CCO[C@@H]3C2)o1`, the “Percent Effect” value is reported as -7.086%. In the case of `Cc1noc(C)c1CN(C)C(=O)NC(C)Cc1ccco1` (configuration not stated), the “Percent Effect” value is reported as 8.322%. With `CC(NCC1CCN(CCO)CC1)c1ccc(Cl)cc1` (configuration not stated) the “Percent Effect” value was 5.926%. In the case of `O=C(NCCn1cccc1)C(c1ccccc1)N1CCCC1` (configuration not stated), the “Percent Effect” value is reported as 123.6%. For `CNC(=O)CN(C)C1CCN(c2ccc(Cl)cc2)CC1`, the “Percent Effect” value was 12.22%. For `O=C(O)C(F)(F)F.c1ccc(N2CCC3(CCCN(c4ncccn4)C3)C2)nc1` (configuration not stated), the “Percent Effect” value was 93.44%. For `CCc1nc(C2CCCN2C(=O)Cc2cccs2)no1` (configuration not stated), the “Percent Effect” value was 95.79%. With `CCOCC(=O)NCCn1ccc(-c2ccccn2)n1` the “Percent Effect” value was 107%. With `CN(C)c1cccc(C(=O)NCC2(O)CCOCC2)c1` the “Percent Effect” value was -18.41%. `CN(Cc1ccco1)Cc1ccccc1CNC(=O)c1cnccn1` was tested, and the “Percent Effect” value was 7.808%. In the case of `CCC1CCCCCN1C(=O)c1coc(S(=O)(=O)N(C)C)c1` (configuration not stated), the “Percent Effect” value is reported as 15.41%. `COc1ccc(C2=CCN(C(=O)CN(C)CC(C)C#N)CC2)cc1` (configuration not stated) was tested, and the “Percent Effect” value was -3.041%. `COc1ccccc1CC(=O)NC(CC(=O)O)c1ccc(C)cc1` (configuration not stated) was tested, and the “Percent Effect” value was -6.3%. With `CCOCCCNC(=O)c1cccn1Cc1cccnc1` the “Percent Effect” value was -15.39%. In the case of `CC(C)Cc1noc(CN(C)C2CCCC2)n1`, the “Percent Effect” value is reported as -3.332%.
